Screening data deposited in PubChem by National Center for Advancing Translational Sciences (NCATS).
ERK EGF block: inhibitors of EGF-stimulated ERK signaling pathway; HEK293-V1b, EGF-stimulated phospho-ERK AlphaScreen; Potency, µM (titrated, usually from 11.5 µM), without a hit: top-dose activity change, negative = inhibition, actives largely listed as inhibitors; 130,000 tested, 0.41% active;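 note: plate controls were stimulated vehicle wells for no effect and unstimulated vehicle basal for full effect; nearly all actives have a fitted effect of over 55% in size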
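In this qHTS, HEK293 cells with stable type-1 vasopressin (V1b) receptor were exposed to compound at 37C for 30 min, stimulated 5 min with EGF at 25 nM, lysed, and probed for phospho-ERK by AlphaScreen.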
HttQ103 aggreg: mutant huntingtin aggregation inhibition. 220,000 tested, 1.1% active. PC12 HttQ103-GFP aggregates, Acumen cytometry, 40 h. Potency, µM (series often up to 46.1 µM), without a hit: at the top dose activity change, negative = inhibition, usual class: inhibitors. AID 1688; note: % is set by controls: 0 for no effect and ±100 for the full control effect; nearly all actives have a fitted effect of over 60% in size
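Huntingtin Q103 exon 1–GFP aggregates in induced PC12 cells (100 nM tebufenozide) were quantified by cytometry from lysates, with compounds dosed in titration.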
IMPase Li inh: IMPase inhibition in cells with lithium potentiation; CHO-M1 cells, IP1 TR-FRET (IP-One), carbachol + lithium; Potency, µM (highest dose often 59.4 µM), for the others: top-dose activity, negative = IMPase inhibition, usual class: inhibitors; 210,000 tested, 0.35% active; AID 1457;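 note: IP1 builds up when IMPase is blocked and the TR-FRET signal falls; plate controls were basal vehicle for no effect and high inhibitor control for full effect; nearly all actives have a fitted effect of over 50% in size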
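Test compounds were applied to CHO-M1 cells previously cultured for 16–30 h at 2000 per well. A small lithium amount accompanied them; after 30 min at 37C, IP1 was quantified by TR-FRET.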
NPSR antag: antagonists of human neuropeptide S receptor cAMP signaling | 220,000 tested, 1% active | CHO-NPSR cells, cAMP TR-FRET, antagonist mode | AID 1461 | Potency, µM (titrated, usually from 38.3 µM), without a hit: at the highest dose activity change, negative = inhibition, hits mostly inhibitors | Q6W5P4; note: % is set by controls: 0 for no effect and ±100 for the full control effect; nearly all actives have a fitted effect of over 50% in size
Target sequence (Q6W5P4 whole entry, looked up): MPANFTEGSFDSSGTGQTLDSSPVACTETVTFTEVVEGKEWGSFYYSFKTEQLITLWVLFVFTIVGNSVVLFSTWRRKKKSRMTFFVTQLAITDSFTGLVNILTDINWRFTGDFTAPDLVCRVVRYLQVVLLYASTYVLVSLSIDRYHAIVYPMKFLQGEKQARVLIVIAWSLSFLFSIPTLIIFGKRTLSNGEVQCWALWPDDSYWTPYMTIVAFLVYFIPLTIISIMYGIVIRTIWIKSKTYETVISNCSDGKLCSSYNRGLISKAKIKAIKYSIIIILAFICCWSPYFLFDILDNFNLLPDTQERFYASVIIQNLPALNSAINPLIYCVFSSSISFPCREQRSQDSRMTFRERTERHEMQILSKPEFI
HTT ATP protect: Huntington cell model cytoprotection by ATP luminescence. PC12 HTT-Q103 induced, cytoprotection, ATP luminescence, 40 h. Potency, µM (titrated, usually from 56.4 µM), for the others: cytoprotection (ATP increase), hits mostly activators. 230,000 tested, 0.14% active; note: % of control where 0% means no effect; nearly all actives have a fitted effect of over 45% in size
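Quantitative HTS on tebufenozide-induced (100 nM) PC12 cells expressing HTTQ103 exon 1–GFP; compounds tested as a concentration series; survival measured via cellular ATP.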
Numbers without * were called inactive; ? = inconclusive; . = no result given; [ ] = dose if it differs, or a comment. Only some compounds are listed: those with a hit (about 1.9% of all), similar ones and a draw of the others. Calls come from the whole dose curve; as a rule, active = well fitted curve in the direction sought with a large enough effect; inconclusive = small, poorly fitted or top-dose-only effect, or another doubt; inactive = no such curve, though single readings can be large; an effect the other way counts as inactive or inconclusive. Potency is the fitted concentration of half-maximal effect.

SMILES	ERK EGF block	HttQ103 aggreg	IMPase Li inh	NPSR antag	HTT ATP protect
O=C(Oc1cccc(Nc2ncnc3ccccc23)c1)c1cccnc1	14.1µM*	.	18.1%	4.5%	.
CC1(c2ccccc2)CC(C)(C)N2C(=O)/C(=C3\SC(=S)NC3=O)c3cccc1c32 (centres undefined)	?	-2.8%	3.2%	5.01µM*	3.7%[10 µM]
CCOC(=O)c1cnc2ccccc2c1Nc1cccc(C(=O)O)c1	8.5%	-22.9%	7.94µM*	-57.7%	-28.4%
CN(NC(=O)c1cccc(Cl)c1)c1nc(-c2ccccc2)nnc1C(F)(F)F	.	1µM*	2.5%[38.3 µM]	-19.9%[46.1 µM]	.
Cc1noc(C)c1COC(=O)Cc1ccc(Cl)c(Cl)c1	.	0.794µM*	7.3%[38.3 µM]	-17.7%[46.1 µM]	-16.2%[0.074 µM]
CCCC1=NN2C(=N)/C(=C\c3cc(C)n(-c4cccc(C)c4)c3C)C(=O)N=C2S1	-6.8%	13.4%	3.7%	-54.6%	.
COc1ccc(C2/C=C\CN(C(=O)Nc3ccccc3-c3ccccc3)CC(=O)N2Cc2ccc(F)cc2)cc1 (centres undefined)	-6.3%[57.5 µM]	-19.5%[9.22 µM]	.	10µM*	-14.3%[10 µM]
CCC(C)(C)c1ccc(OCCCC[n+]2cccc(C)c2C)c(C(C)(C)CC)c1	31.6µM*	-31.2%[9.22 µM]	.	?	-51.0%[10 µM]
Nc1ccc(N=Nc2ccccc2)c(N)c1	.	.	16.9%	.	-129.2%
COC(=O)[C@@H](NC(=O)c1cc(-c2ccccc2)nc2ccccc12)c1ccccc1	.	.	.	.	-20.7%[1.9 µM]
Cc1nc(NCCO)c2nc(-c3ccccc3)n(CCN(C)C)c2n1	12.0%	.	-9.1%	.	-0.9%
CCC/C=C(\CCC)C(NS(=O)(=O)c1ccc(C(F)(F)F)cc1)c1ccc(-c2ccccc2)cc1 (centres undefined)	-0.9%	.	-4.2%	.	-47.4%
COc1cc(C(=O)ON=C2C=C(C)C(=O)C(C)=C2)cc(OC)c1OC	-1.4%	?	0.1%	-12.7%	14.8%[10 µM]
Cc1cccnc1NC(=O)CCCN1C(=O)c2ccccc2C1=O	.	-0.1%	16.4%[38.3 µM]	15.5%[46.1 µM]	-5.8%[10 µM]
N#Cc1c(-c2ccco2)nc(SCC(=O)Nc2cccc(Cl)c2)[nH]c1=O	.	-8.1%	10µM*	?	-24.0%
CN1CCN(c2ncc3nc(-c4ccc(F)cc4)c(=O)n(C4CC4)c3n2)CC1	.	.	-9.4%	.	-47.8%
Cc1cccc(Nc2nc(-c3c(C)nc4ccccn34)cs2)c1	.	11.2µM*	20.0%[38.3 µM]	?	-46.9%
Cc1c(C(=O)O)c2cc(O)ccc2n1-c1ccccc1	.	-11.3%	23.5%[38.3 µM]	-5.3%[46.1 µM]	-4.6%[10 µM]
Cc1cccc(CN2CCN(CC(=O)O)C2=O)c1	-4.6%[57.5 µM]	4.5%	11.2µM*	-3.3%[46.1 µM]	1.5%[0.074 µM]
O=C(O)CCC/C=C\C[C@@H]1C(/C=C/[C@@H](O)COc2cccc(C(F)(F)F)c2)[C@@H](O)C[C@@H]1O (some centres undefined)	.	.	4.9%	.	-30.9%
N#CC(=C(/N)Sc1ccccc1N)/C(C#N)=C(\N)Sc1ccccc1N	.	.	-3.9%	.	25.7%
CC1Cc2ccccc2N1C(=O)COc1nc2ccccc2nc1N1CCOCC1 (centres undefined)	.	5.6%	25.1µM*	-27.3%[46.1 µM]	-8.5%
CCCCOc1ncnc2c1[nH]c1ccccc12	.	3.98µM*	16.7%[38.3 µM]	-5.0%[46.1 µM]	-115.2%
c1ccc2cc(NCNc3ccc4ccccc4c3)ccc2c1	.	.	-3.0%	.	-13.5%[10 µM]
COc1ccc(-c2nc3cnc(OC)nc3n(CCC#N)c2=O)cc1	.	.	-10.6%	.	4.6%
SMILES	ERK EGF block	HttQ103 aggreg	IMPase Li inh	NPSR antag	HTT ATP protect
CC/C=C\C/C=C\C/C=C\C/C=C\C/C=C\CCC(=O)O[C@H](COCCCCCCCCCCCCCCCC)COP(=O)([O-])OCC[N+](C)(C)C	1.4%	.	-4.3%	.	5.7%
O=C(N/N=C/c1cc2c3c(c1O)CCCN3CCC2)c1ccccc1O	?	0.891µM*	13.7%	-10.6%	.
Cc1ccc(SCC(=O)c2c(C)nc3ccccn23)cc1	-6.5%	14.1µM*	-0.9%	-0.8%	-79.1%
CC(C)(C)c1ccc(C(=O)NCCCN2CCN(CCCNC(=O)c3ccc(C(C)(C)C)cc3)CC2)cc1	?	7.08µM*	15.5%	-58.3%	-53.9%[10 µM]
COC(=O)[C@@]1(Cc2ccc(OC)cc2)[C@H]2c3cc(C(=O)N4CCCC4)n(CCc4ccc(O)c(O)c4)c3C[C@H]2CN1C(=O)c1ccccc1	10.7%	.	-6.4%	.	11.2µM*
N=C1[C@@H](O)[C@]2(I)c3ccccc3N3C(=N)[C@H](O)[C@@H]4c5ccccc5N1[C@@H]4[C@@H]32	.	.	-8.5%	.	5.0%[10 µM]
O=C(CSCc1nc2ccccc2[nH]1)N1CCN(c2cccc(Cl)c2)CC1	.	25.1µM*	7.1%[38.3 µM]	-11.3%[46.1 µM]	-32.1%
CN(C)c1ccc(-c2cncnc2NCc2ccccc2)cc1	?	.	7.3%	.	-6.5%
Cc1c(/C=N/NC(=O)c2cccnc2)c2ccccc2n1Cc1ccccc1	1.7%	10µM*	9.3%	7.2%	4.8%[10 µM]
COc1ccc(Cc2cnc(N)nc2N)cc1OC	.	?	.	.	62.7%
COc1cccc(Cn2c(=O)c(CCc3ccccc3)nc3cnc(N4CCNCC4)nc32)c1	.	.	9.8%	.	-37.1%
N#CC1=C(SCC(=O)c2ccccc2)NC2=C(C(=O)CCC2)C1c1ccco1 (centres undefined)	.	11.2µM*	1.9%[38.3 µM]	-39.9%[46.1 µM]	-111.4%
O=C(CSCc1ccccc1)N1CCN(Cc2ccc3c(c2)OCO3)CC1	1.0%	-12.3%	8.4%	-4.0%	-14.0%[10 µM]
COc1ccc2[nH]cc(CCNc3ncncc3-c3ccc4c(c3)OCO4)c2c1	.	.	15.2%	.	?
COC(=O)c1cc2c(C)cc3ccc(C)cn3c-2c1C(=O)OC	.	-12.8%	10µM*	4.3%[46.1 µM]	18.0%
COC(=O)C(c1ccc(OC)c(OC)c1)C1c2ccccc2C=C(C)N1C(=O)OC (centres undefined)	-8.1%	.	8.3%	.	.
COc1ccc(-n2c(-c3ccc(Br)cc3)c[n+]3c2CCc2ccccc2-3)cc1	-4.6%	12.6µM*	9.6%	15.0%	-12.6%[10 µM]
CN(C)c1ccc(C(=N)c2ccc(N(C)C)cc2)cc1	.	.	-11.5%	.	-31.5%
Cc1nn(-c2ccccc2)c(C)c1C(=O)OCC(=O)c1c(N)n(CC(C)C)c(=O)n(C)c1=O	.	5.01µM*	3.5%[38.3 µM]	-9.5%[46.1 µM]	-14.8%[10 µM]
COc1cccc(-c2cncnc2NCCc2c[nH]c3ccc(OC)cc23)c1	.	.	33.9%	.	3.16µM*
Cc1ccc(C)c(NC(=S)NNC(=O)c2csc3c2CCC(C)C3)c1 (centres undefined)	.	-2.7%	-2.7%[38.3 µM]	-7.8%[46.1 µM]	0.8%
COCCOC(=O)c1c(C)nc(SCC(=O)Nc2ccc(OC)cc2)c(C#N)c1-c1ccco1	.	2.1%	14.8%[38.3 µM]	-14.8%[46.1 µM]	-20.5%
